Most compounds without a hit are left out; they make up all but 18% or so of the library.
TDP1 cell noCPT: qHTS for Inhibitors of human tyrosyl-DNA phosphodiesterase 1 (TDP1): qHTS in cells in absence of CPT; DT40 Tdp1-/- hTDP1 cells, no CPT, ATP luminescence, 48 h; Potency, µM (series often up to 46.2 µM), for inactives: top-dose activity change, negative = growth inhibition, hits mostly inhibitors; hit rate 15% among 420,000; AID 686978, 2013; further: nearly all actives have a fitted effect of over 55% in size
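Cells were dispensed at 400 per well, compounds added by pin tool, plates incubated ≥48 hr at 37 °C, then CellTiter-Glo added for 30 min at room temperature before luminescence reading. Line: DT40 Tdp1-/- complemented with hTDP1; camptothecin omitted.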
PLK1 PBD block: qHTS for Inhibitors of PLK1-PDB (polo-like kinase 1 - polo-box domain): Primary Screen; Serine/threonine-protein kinase PLK1 (Homo sapiens), P53350; Plk1 PBD binding of FITC phosphopeptide, fluorescence polarization; Potency, µM, inactives show max response, negative = inhibition, hits mostly inhibitors; hit rate 2.8% among 360,000; AID 720504, 2013; further: series mostly up to about 57 µM; nearly all actives have a fitted effect of over 65% in size
KAT2A inh: qHTS Assay for Inhibitors of GCN5L2; Histone acetyltransferase KAT2A (Homo sapiens), Q92830; GCN5L2 HAT assay, ThioGlo1 CoA-SH fluorescence; Potency, µM (titrated, usually from 58.9 µM), for the others: top-dose activity change, negative = inhibition, usual class: inhibitors; hit rate 0.21% among 390,000
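Preincubate 20nM GCN5L2 with compound 15 min, RT → add 50uM ThioGlo1 + 75uM H3(1-25) + 70uM acetyl-CoA → read fluorescence 0 and 20 min. Primary qHTS; fluorescent artifacts likely.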
TDP1 block: qHTS Assay for Inhibitors of Tyrosyl-DNA Phosphodiesterase (TDP1); Tyrosyl-DNA phosphodiesterase 1 (Homo sapiens), Q9NUW8; recombinant TDP1, AlphaScreen DNA substrate cleavage; Potency, µM (series often up to 130 µM), inactives show at the highest dose activity change, negative = inhibition, hits mostly inhibitors; hit rate 0.28% among 350,000; AID 485290, 2010; further: nearly all actives have a fitted effect of over 40% in size
Target sequence (Q9NUW8 whole entry, looked up): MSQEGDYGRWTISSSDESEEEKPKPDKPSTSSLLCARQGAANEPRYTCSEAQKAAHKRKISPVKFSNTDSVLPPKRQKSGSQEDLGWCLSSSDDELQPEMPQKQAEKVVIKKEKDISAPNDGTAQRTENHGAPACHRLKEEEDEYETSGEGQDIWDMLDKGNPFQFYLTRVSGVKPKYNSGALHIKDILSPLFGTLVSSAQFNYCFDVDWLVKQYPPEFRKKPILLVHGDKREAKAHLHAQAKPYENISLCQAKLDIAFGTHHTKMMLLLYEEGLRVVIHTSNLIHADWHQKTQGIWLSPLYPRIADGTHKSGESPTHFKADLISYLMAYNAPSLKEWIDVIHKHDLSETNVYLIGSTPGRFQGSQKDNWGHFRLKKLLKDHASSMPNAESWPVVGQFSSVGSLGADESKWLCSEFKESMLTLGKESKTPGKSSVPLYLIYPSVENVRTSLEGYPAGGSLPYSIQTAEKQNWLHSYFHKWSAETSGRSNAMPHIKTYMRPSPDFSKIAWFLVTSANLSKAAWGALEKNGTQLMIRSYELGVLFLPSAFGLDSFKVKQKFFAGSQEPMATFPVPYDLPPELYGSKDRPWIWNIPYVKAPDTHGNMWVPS
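Compounds were preincubated with Tdp1 (1 nM final) for 15 min at room temperature before substrate (15 nM final) started a 5 min reaction; beads (10 ug/ml final) were then added for 10 min before AlphaScreen detection.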
DT40 TDP1 CPT: qHTS for Inhibitors of human tyrosyl-DNA phosphodiesterase 1 (TDP1): qHTS in cells in presence of CPT; chicken DT40 Tdp1-/-;hTDP1 cells + 20 nM CPT, ATP luminescence, 48 h; Potency, µM (titrated, usually from 46.2 µM), without a hit: at the top dose activity change, negative = growth inhibition, most hits filed as inhibitors; hit rate 12% among 420,000; AID 686979, 2013; further: nearly all actives have a fitted effect of over 55% in size
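Chicken DT40 Tdp1-/- cells stably complemented with human TDP1 were seeded at 400 cells/well in medium containing 20 nM camptothecin, exposed to pin-transferred compounds, and grown at 37 °C for at least 48 hr. Viability was read as ATP luminescence.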
VDR inh: Inhibitors of the vitamin D receptor (VDR): qHTS. VDR-SRC2-3 peptide fluorescence polarization, 2 h. hit rate 0.93% among 400,000. Potency, µM, for inactives: max response, negative = inhibition, hits mostly inhibitors. Vitamin D3 receptor (Homo sapiens), P11473
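VDR–SRC2-3 interaction, FP format. Cmpds 23 nl via pintool, brief spin, 2 h ambient incubation.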
Active calls of the source: *; [ ] = dose if it differs, or a comment. The call rests on the fitted dose curve; in most records, active means well fitted curve in the direction sought with a large enough effect; inconclusive means small, poorly fitted or top-dose-only effect, or another doubt; inactive means no such curve, though single readings can be large; an effect the other way counts as inactive or inconclusive. On the % scale 0 is the no-effect control and ±100 the full control effect; potency means the concentration at half of the fitted maximal effect.

What do the screens show for `CC(NCc1cc(Br)ccc1OCC(N)=O)C12CC3CC(CC(C3)C1)C2` (stereo unspecified)?
TDP1 cell noCPT: 18.4µM*; PLK1 PBD block: 3.0%; KAT2A inh: -24.0%; DT40 TDP1 CPT: inconclusive; VDR inh: inconclusive

Results for Cc1[nH]nc2nc(SCC(=O)NC3CCCCC3)n(-c3ccc(Br)cc3)c(=N)c12 ?
TDP1 cell noCPT: 6.51µM*; PLK1 PBD block: -7.3%; KAT2A inh: -8.5%; TDP1 block: -10.2%; DT40 TDP1 CPT: 8.2µM*; VDR inh: -2.0%

Results for CC(=O)N/N=C/c1cc(C(C)C)cc(/C=N/NC(C)=O)c1O ?
TDP1 cell noCPT: inconclusive; PLK1 PBD block: 21.2µM*; KAT2A inh: -8.7%; TDP1 block: 5.6%; DT40 TDP1 CPT: inconclusive; VDR inh: -10.3%

What do the screens show for `CCCCN=C1NN=C(c2ccc3c(c2)OCCO3)CS1`?
TDP1 cell noCPT: -24.8%; PLK1 PBD block: -8.0%; KAT2A inh: -3.8%; TDP1 block: 5.8%; DT40 TDP1 CPT: -28.2%; VDR inh: -1.0%

How did On1nnc2c3ccccc3c3ccccc3c21 do in these assays?
TDP1 cell noCPT: 3.4%; PLK1 PBD block: -7.3%; KAT2A inh: -12.0%; TDP1 block: 6.0%; DT40 TDP1 CPT: 5.6%; VDR inh: -6.1%

What do the screens show for `O=C(NNc1c(Cl)cc(Cl)cc1Cl)C1CCC1`?
TDP1 cell noCPT: -21.9%; PLK1 PBD block: 0.8%; KAT2A inh: 1.4%; TDP1 block: 0.0%; DT40 TDP1 CPT: -3.8%; VDR inh: 0.4%

Results for CCCC12CN3CC(C)(CN(C1)C3c1ccc(CC)cc1)C2=O (stereo unspecified) ?
TDP1 cell noCPT: 4.61µM*; KAT2A inh: -3.3%; TDP1 block: 2.3%; DT40 TDP1 CPT: inconclusive; VDR inh: -7.6%

Results for COc1ccc(NC(=O)C2CCN(S(=O)(=O)c3ccc(OC)c(OC)c3)CC2)cc1 ?
TDP1 cell noCPT: -18.0%; PLK1 PBD block: -4.7%; KAT2A inh: -9.2%; TDP1 block: 4.7%; DT40 TDP1 CPT: 1.1%; VDR inh: 1.2%

What do the screens show for `OC(c1ccc2ccccc2c1)c1ncc(-c2ccc(C(F)(F)F)cc2)[nH]1` (stereo unspecified)?
TDP1 cell noCPT: inconclusive; PLK1 PBD block: -0.3%; DT40 TDP1 CPT: inconclusive

What do the screens show for `O=[N+]([O-])c1cc([N+](=O)[O-])c(Oc2cccc(Cl)c2Cl)cc1NN1CCCCC1`?
TDP1 cell noCPT: inconclusive; PLK1 PBD block: -14.0%; KAT2A inh: -0.5%; DT40 TDP1 CPT: 23.1µM*; VDR inh: -0.2%

What do the screens show for `CCn1c(C)c(C)c2cc(C(=O)NC3CCCCCC3)ccc21`?
TDP1 cell noCPT: 20.6µM*; PLK1 PBD block: -0.6%; KAT2A inh: -6.1%; TDP1 block: 3.0%; DT40 TDP1 CPT: 16.4µM*; VDR inh: 0.7%

Results for Cc1ccsc1/C=N/NC(=O)c1cc(-c2ccncc2)nc2ccccc12 ?
TDP1 cell noCPT: 0.581µM*; PLK1 PBD block: -3.3%; KAT2A inh: -7.8%; TDP1 block: 7.9%; DT40 TDP1 CPT: 0.581µM*; VDR inh: -16.5%

Results for CC(=O)Nc1cc(C(=O)N2CCN(c3ccccc3)CC2C)cc2ncn(CCc3ccccn3)c12 (stereo unspecified) ?
TDP1 cell noCPT: -13.6%; DT40 TDP1 CPT: -10.8%[9.04 µM]

Results for CCOC(=O)C1Nc2ccc(C(F)(F)F)cc2C2c3ccccc3CC12 (stereo unspecified) ?
TDP1 cell noCPT: 16.4µM*; PLK1 PBD block: -8.3%; DT40 TDP1 CPT: 18.4µM*; VDR inh: 50.1µM*

What do the screens show for `COc1ccc(C(=O)Nc2c(-c3cccs3)c(=O)c3ccccc3n2C)cc1`?
TDP1 cell noCPT: 20.6µM*; PLK1 PBD block: -12.0%; KAT2A inh: -12.1%; TDP1 block: -8.2%; DT40 TDP1 CPT: 23.1µM*; VDR inh: -3.8%

How did COc1ccc2[nH]cc(CCNC(=O)/C=C/[C@H]3O[C@@H](n4cc(C)c(=O)[nH]c4=O)C[C@@H]3O)c2c1 do in these assays?
TDP1 cell noCPT: 9.2%; PLK1 PBD block: 2.3%; DT40 TDP1 CPT: -0.1%

How did COc1nc(NCCc2ccc(OC)c(OC)c2)nc(OC)n1 do in these assays?
TDP1 cell noCPT: -5.6%; PLK1 PBD block: 0.1%; TDP1 block: 2.0%; DT40 TDP1 CPT: -1.4%; VDR inh: -8.8%

What do the screens show for `Cc1ccc(-c2nc(NCCN(C)C)c3ccccc3n2)cc1`?
TDP1 cell noCPT: inconclusive; PLK1 PBD block: -1.4%; KAT2A inh: -8.9%; DT40 TDP1 CPT: -17.3%; VDR inh: 2.3%

What do the screens show for `COc1cccc(CC2(CO)CCCN(C/C=C/c3ccccc3OC)C2)c1` (stereo unspecified)?
TDP1 cell noCPT: inconclusive; PLK1 PBD block: 0.1%; KAT2A inh: -13.3%; TDP1 block: 5.4%; DT40 TDP1 CPT: inconclusive; VDR inh: 2.0%

How did Cn1c(=O)c2c(nc(NCCc3ccccc3)n2Cc2ccc(Cl)cc2)n(C)c1=O do in these assays?
TDP1 cell noCPT: 10.3µM*; KAT2A inh: -0.2%; DT40 TDP1 CPT: 11.6µM*; VDR inh: -12.6%

Results for O=C(N/N=C/c1ccccn1)c1cc(-c2ccncc2)nc2ccccc12 ?
TDP1 cell noCPT: inconclusive; PLK1 PBD block: -3.6%; KAT2A inh: -7.4%; TDP1 block: 10.5%; DT40 TDP1 CPT: inconclusive; VDR inh: -0.2%

How did COC(=O)c1ccc(/C=N/NC(=O)c2ccccc2Cl)cc1 do in these assays?
TDP1 cell noCPT: inconclusive; PLK1 PBD block: -5.3%; KAT2A inh: -3.6%; TDP1 block: 9.1%; DT40 TDP1 CPT: inconclusive; VDR inh: 11.2%

How did CCOC(=O)C(=CNNc1cccc(Cl)c1)C(=O)OCC do in these assays?
TDP1 cell noCPT: 20.6µM*; PLK1 PBD block: 9.47µM*; KAT2A inh: -9.3%; TDP1 block: -2.5%; DT40 TDP1 CPT: 11.6µM*; VDR inh: inconclusive
